This is part of a sample that, as a whole, favours compounds with a hit. Of some 83,000 tested, about 20% had one in any assay.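 The endpoint reported here, percent growth, reads 100 for growth as untreated, 0 for no net growth and -100 for all cells dead.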 Values without a mark were called inactive. Activity calls are given as the source filed them. How the source made its calls: active means growth percent below 10; inactive means the rest.

Experimental findings from PubChem BioAssay (NCI) are described below.

Test systems include T-47D breast; BT-549 breast; MDA-MB-435 melanoma; SW-620 colon; MCF7 breast; HCT-116 colon; HCC-2998 colon; KM12 colon.
Assay in all cases: NCI-60 one-dose screen, 48 h (100 = growth as untreated, 0 = no growth, -100 = all killed)
Settings in all cases: 10 µM unless noted

Turning to `Cc1ccc(N=CNN=C(N)N)cc1`, the growth is 98.8% in the assay on T-47D breast; 108% in the assay with BT-549 breast; 112% with MDA-MB-435 melanoma; 108% in the assay on SW-620 colon; 99% in the assay with MCF7 breast; 103% in the assay with HCT-116 colon. Also, the growth is 108% in the assay with HCC-2998 colon and 107% in the assay with KM12 colon.

For `O=C(Nc1ccc(Br)cc1)Nc1ccccc1Cl`, the growth with T-47D breast is 74.9%; with BT-549 breast, 103%; in the assay with MDA-MB-435 melanoma it was 102%; in the assay with SW-620 colon it was 96.4%; with MCF7 breast it was 71%; in the assay with HCT-116 colon it was 71.8%. Besides, the growth was 91% in the assay with HCC-2998 colon and 90.4% in the assay on KM12 colon.

As to `CCCCNCC(O)c1cc2c(Cl)cc(Cl)cc2c2cc(C(F)(F)F)ccc12` (stereo not drawn), the growth was -74.6% (active) in the assay with T-47D breast; 11.9% in the assay with BT-549 breast; -52.7% (active) in the assay with MDA-MB-435 melanoma; -68.2% (active) in the assay with SW-620 colon; -83.5% (active) in the assay on MCF7 breast; -91.7% (active) in the assay with HCT-116 colon. Also, the growth in the assay on HCC-2998 colon is -72% (active); with KM12 colon, -89.4% (active).

As for `CC(CN1CCN(CCOCCO)CC1)CN1c2ccccc2Sc2ccc(Cl)cc21` (stereo not drawn), the growth with T-47D breast is 62.7%; in the assay with BT-549 breast, 79.1%; with MDA-MB-435 melanoma, 22.4%; in the assay with SW-620 colon, 63.6%; in the assay with MCF7 breast, 55.6%; in the assay on HCT-116 colon, 37.5%. In addition, the growth in the assay with HCC-2998 colon was 39.5%; in the assay on KM12 colon it was 28%.

On to `CC1=C(C(=O)Nc2ccc(F)cc2)C(c2ccccc2)C2=C(CC(C)(C)CC2=O)N1` (stereo not drawn), for which the growth in the assay with T-47D breast was 63.6%; in the assay with BT-549 breast it was 91.1%; in the assay with MDA-MB-435 melanoma, 90.3%; with SW-620 colon, 89.7%; with MCF7 breast it was 67.1%; in the assay on HCT-116 colon it was 73.6%. Further, the values for the growth with HCC-2998 colon and in the assay with KM12 colon were 103% and 84.5%, respectively.

On to `O=C1/C(=C\c2cccn2C(=O)c2ccccc2)c2ccccc2N1c1c(Cl)cccc1Cl`, for which the growth in the assay with T-47D breast was 65.6%; with BT-549 breast, 102%; in the assay on MDA-MB-435 melanoma, 33.8%; in the assay with SW-620 colon, 30%; with MCF7 breast, 29.8%; in the assay on HCT-116 colon it was 30.5%. The growth in the assay on HCC-2998 colon was 83.8%; with KM12 colon it was 65.4%.

With `CC(C)CC(NC(=O)OCC1c2ccccc2-c2ccccc21)C(=O)O` (stereo not drawn), the growth in the assay with T-47D breast was 95.8%; with BT-549 breast it was 97%; with MDA-MB-435 melanoma it was 93.7%; in the assay on SW-620 colon, 116%; with MCF7 breast, 89.4%; with HCT-116 colon it was 103%. In addition, the growth with HCC-2998 colon is 112%; with KM12 colon, 106%.

For the compound `CC(C)COC(=O)NC(C)(C)C`, the growth with T-47D breast is 99.6%; in the assay on BT-549 breast, 102%; in the assay on MDA-MB-435 melanoma it was 107%; in the assay with SW-620 colon, 99.4%; with MCF7 breast it was 90.8%; in the assay with HCT-116 colon it was 105%. Also, the growth in the assay on HCC-2998 colon is 97%; with KM12 colon it was 113%.

`Nc1cccc(S(=O)(=O)c2cccc(N)c2)c1`: the growth was 104% with T-47D breast; 111% in the assay on BT-549 breast; 111% in the assay on MDA-MB-435 melanoma; 115% in the assay on SW-620 colon; 105% with MCF7 breast; 112% in the assay on HCT-116 colon. The growth is 126% in the assay with HCC-2998 colon and 129% in the assay with KM12 colon.

Take `C/C(=N\OC(=O)Nc1ccccc1)c1ccccc1`: the growth with T-47D breast is 104%; with BT-549 breast it was 99.9%; in the assay on MDA-MB-435 melanoma it was 95.1%; with SW-620 colon, 98.2%; in the assay on MCF7 breast, 95%; in the assay with HCT-116 colon it was 105%. Moreover, the growth in the assay on HCC-2998 colon is 117%; in the assay on KM12 colon, 107%.

On to `COc1cc(C2CC(c3cccc(Nc4ccnc5cc(Cl)ccc45)c3)=NN2c2ccc(Cl)cc2)cc(OC)c1OC` (stereo not drawn), for which the growth is 30.8% in the assay on T-47D breast; 81.7% with BT-549 breast; 8.15% (active) in the assay with MDA-MB-435 melanoma; 37.3% in the assay with SW-620 colon; 54.8% in the assay on MCF7 breast; 53% in the assay on HCT-116 colon. The results for the growth with HCC-2998 colon and with KM12 colon were 87.3% and 33.9%, respectively.

As for `COc1ccc(C2CC(c3cccc(Nc4ccnc5cc(Cl)ccc45)c3)=NN2c2ccccc2)cc1` (stereo not drawn), the growth was 50.8% in the assay on T-47D breast; 63% in the assay with BT-549 breast; -9.41% (active) in the assay on MDA-MB-435 melanoma; 36.8% with SW-620 colon; 47.6% in the assay on MCF7 breast; 65.5% in the assay with HCT-116 colon. Moreover, the results for the growth in the assay with HCC-2998 colon and in the assay on KM12 colon were 54.1% and 27.1%, respectively.

Take `Oc1ccc(Cl)cc1-c1cc(-c2ccccc2Cl)[nH]n1`: the growth in the assay with T-47D breast was 11.1%; in the assay on BT-549 breast, 76.2%; with MDA-MB-435 melanoma, 48.1%; in the assay on SW-620 colon, 74.7%; in the assay with MCF7 breast, 9.57% (active); in the assay with HCT-116 colon, 55.8%. For the same compound, the growth was 31.1% with HCC-2998 colon and 19.7% in the assay on KM12 colon.

Regarding `Cc1ccc(NC(=O)c2nc(S(C)(=O)=O)oc2-c2ccc(F)cc2)cc1Nc1ccc2ncn(C)c(=O)c2c1`, the growth is -9.98% (active) in the assay on T-47D breast; 66.3% in the assay with BT-549 breast; 69.4% in the assay with MDA-MB-435 melanoma; -6.67% (active) in the assay with SW-620 colon; 52.5% with MCF7 breast; -10.8% (active) in the assay with HCT-116 colon. For the same compound, the growth in the assay on HCC-2998 colon is 99.7%; with KM12 colon, 59.2%.

As for `COc1ccc2nc(NC(=O)/C(=C/c3cc(OC)c(OC)c(OC)c3)c3ccc(OC)c(OC)c3)sc2c1`, the growth in the assay on T-47D breast is 74.4%; in the assay on BT-549 breast it was 101%; in the assay on MDA-MB-435 melanoma, 101%; in the assay on SW-620 colon it was 102%; in the assay with MCF7 breast it was 87.1%; in the assay on HCT-116 colon it was 96.3%. The results for the growth in the assay with HCC-2998 colon and in the assay on KM12 colon were 113% and 101%, respectively.

`CCSc1ccc([C@@H]2[C@@H](N)C(=O)N2c2cc(OC)c(OC)c(OC)c2)cc1`: the growth in the assay with T-47D breast was 60.3%; in the assay on BT-549 breast, 32.7%; in the assay on MDA-MB-435 melanoma, -59.7% (active); with SW-620 colon, 25.8%; with MCF7 breast it was 19.6%; in the assay with HCT-116 colon, 10.2%. Besides, the growth in the assay on HCC-2998 colon was 31.2%; with KM12 colon it was 19.4%.
